Screens: PubChem BioAssay, National Center for Advancing Translational Sciences (NCATS)
A selection: hits, their analogues and other compounds. The true share with any hit is near 17%.
HT1080 IDH1KD tx – qHTS for induction of synthetic lethality in tumor cells producing 2HG: qHTS for the HT-1080-IDH1KD cell line; AID 686971, 2013; HT-1080 IDH1 knockdown viability, ATP luminescence, 48 h; 360,000 compounds, 2% hits; Potency, µM (top dose mostly 46.1 µM), inactives show at the highest dose activity, negative = toxicity, usual class: cytotoxic;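 note: 0% = DMSO wells and -100% = cell-free medium wells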
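Using the IDH1-knockdown HT-1080 line run in the same batch and compound series as the NT line, viability after 48 h at 37 °C was determined by CellTiter-Glo luminescence and expressed as % activity.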
HepG2 viability – qHTS for Inhibitors of TGF-b: Cytotox Counterscreen; HepG2 CAGA-GFP viability, ATP luminescence, 18 h; 410,000 compounds, 0.76% hits; AID 588856, 2011; Potency, µM (highest dose often 46.1 µM), for inactives: at the top dose activity change, negative = cytotoxicity, most hits filed as cytotoxic
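CellTiter-Glo luminescence gave cytotoxicity after 18 hours at 37 degrees C. The cells were HepG2 CAGA-GFP in 1% FBS DMEM, stimulated with 500 pg/mL TGF-beta after compound addition. %Activity was normalised to no-cell wells (complete cell-killing) and DMSO (no toxicity), and curves were fitted and classified.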
DT40 TDP1 no CPT – qHTS for Inhibitors of human tyrosyl-DNA phosphodiesterase 1 (TDP1): qHTS in cells in absence of CPT. DT40 Tdp1-/- hTDP1 cells, no CPT, ATP luminescence, 48 h. Potency, µM (top dose mostly 46.2 µM), for inactives: at the top dose activity change, negative = growth inhibition, actives largely listed as inhibitors. 420,000 compounds, 15% hits; note: % is set by controls: 0 for no effect and ±100 for the full control effect; nearly all actives have a fitted effect of over 55% in size
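Compound effects on proliferation are scored in DT40 Tdp1-/-;hTDP1 cells in the absence of CPT. ATP levels (CellTiter-Glo luminescence) are recorded after a ≥48 hr, 37 °C incubation.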
HT1080NT lethal – qHTS for induction of synthetic lethality in tumor cells producing 2HG: qHTS for the HT-1080-NT fibrosarcoma cell line; HT-1080-NT fibrosarcoma viability, CellTiter-Glo ATP luminescence, 48 h; Potency, µM (highest dose often 46.1 µM), without a hit: top-dose activity, negative = less viability, actives largely listed as cytotoxic; 360,000 compounds, 1.6% hits;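 note: NT is the 2HG producing partner of a matched IDH1 knockdown line; 0% = DMSO-treated cells and -100% = media-only wells without cells; nearly all actives have a fitted effect of over 55% in size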
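Compounds were tested in concentration-response format on HT-1080-NT cells for 48 hours at 37 degrees C. Cell viability came from CellTiter-Glo luminescence; curves were classified by r2, response magnitude and activity.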
TDP1 cell CPT – qHTS for Inhibitors of human tyrosyl-DNA phosphodiesterase 1 (TDP1): qHTS in cells in presence of CPT | chicken DT40 Tdp1-/-;hTDP1 cells + 20 nM CPT, ATP luminescence, 48 h | Potency, µM (series often up to 46.2 µM), for inactives: at the top dose activity change, negative = growth inhibition, hits mostly inhibitors | 420,000 compounds, 12% hits; note: % is set by controls: 0 for no effect and ±100 for the full control effect; nearly all actives have a fitted effect of over 55% in size
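Cell growth measured by CellTiter-Glo luminescence after a minimum 48 h, 37 C compound exposure with 20 nM CPT in Tdp1-knockout DT40 cells stably expressing hTDP1, seeded 400/well; qHTS titration format.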
TGFb inhibitor – qHTS for Inhibitors of TGF-b; HepG2 CAGA-GFP TGF-b/SMAD3 reporter, GFP fluorescence, 18 h; TGF-beta stimulated, 500 pg/mL final; Potency, µM (titrated, usually from 46.1 µM), without a hit: at the top dose activity, negative = inhibition, most hits filed as inhibitors; 410,000 compounds, 1.2% hits; note: % is set by controls: 0 for no effect and ±100 for the full control effect; nearly all actives have a fitted effect of over 65% in size
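Inhibition of TGF-beta-driven CAGA-GFP reporter expression in HEPG2 cells is measured by cellular GFP fluorescence after 18 h stimulation with 500 pg/mL recombinant TGF-beta in 1% FBS medium at 37 degrees C.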
* = called active by the depositor; ! = repeats disagree; [ ] = dose if it differs, or a comment. Calls come from the whole dose curve; as a rule, active = well fitted curve in the direction sought with a large enough effect; inconclusive = small, poorly fitted or top-dose-only effect, or another doubt; inactive = no such curve, though single readings can be large; an effect the other way counts as inactive or inconclusive. Potency is the fitted concentration of half-maximal effect.

`O=C(NC1CCCC1)C(c1ccncc1)N(Cc1ccccc1)C(=O)Cc1cccs1` (stereo not drawn) gave HT1080 IDH1KD tx -25.2%, HepG2 viability -6.7%, DT40 TDP1 no CPT -21.7%, HT1080NT lethal 3.6%, TDP1 cell CPT 0.0% and TGFb inhibitor 1.3%.
For COc1cc(/C=N\NC(=O)c2ccc(-c3ccccc3)cc2)cc(OC)c1O the results were HT1080 IDH1KD tx -21.3%, HepG2 viability -34.7%, DT40 TDP1 no CPT -25.2%, HT1080NT lethal -0.3%, TDP1 cell CPT inconclusive and TGFb inhibitor -33.9%.
`CCOC(=O)c1c(NCC2CCCO2)c2ccccc2[nH]c1=O` (stereo not drawn) gave HT1080 IDH1KD tx 18.1%, HepG2 viability 2.2%, DT40 TDP1 no CPT -13.1%, HT1080NT lethal 6.1%, TDP1 cell CPT -11.1% and TGFb inhibitor 11.2%.
For CCN1CCCC1CNC(=O)c1ccc2c(c1)NC(=O)/C(=C\c1ccc(C)cc1)S2 (stereo not drawn) the results were HT1080 IDH1KD tx 0.0%, HepG2 viability 15.8µM*, DT40 TDP1 no CPT 16.4µM*, HT1080NT lethal inconclusive, TDP1 cell CPT inconclusive and TGFb inhibitor inconclusive.
COCCCC1CCN(C(=O)c2cc(COc3ccc(C)nc3)on2)CC1 was read as HT1080 IDH1KD tx -13.0%, HepG2 viability 8.7%, DT40 TDP1 no CPT 10.3µM*, HT1080NT lethal inconclusive, TDP1 cell CPT 18.4µM* and TGFb inhibitor 10.4%.
For CCCC(=O)OCC1CN(Cc2ccco2)S(=O)(=O)c2c(F)cccc2O1 (stereo not drawn) the results were HT1080 IDH1KD tx 6.1%, HepG2 viability 0.0%, DT40 TDP1 no CPT -18.8%, HT1080NT lethal 6.5%, TDP1 cell CPT inconclusive and TGFb inhibitor -23.0%.
For CCCCC[C@@H](C)N1C[C@@H](COCc2ccccc2)Oc2cc(N3CC[C@@H](N(C)C)C3)ccc2S1(=O)=O the results were HT1080 IDH1KD tx 18.4µM*, DT40 TDP1 no CPT 23.1µM*, HT1080NT lethal 20.6µM* and TDP1 cell CPT 20.6µM*.
For O=c1c2ccccc2nc(SCc2cccc(F)c2)n1Cc1ccco1 the results were HT1080 IDH1KD tx -26.7%, HepG2 viability -15.1%, DT40 TDP1 no CPT -19.1%, HT1080NT lethal -23.1%, TDP1 cell CPT -15.0% and TGFb inhibitor inconclusive.
`Cn1c(=O)[nH]c(=O)c2c1nc(SCC(=O)Nc1ccccc1)n2Cc1ccccc1` gave HT1080 IDH1KD tx 0.1%, HepG2 viability -3.0%, DT40 TDP1 no CPT 18.4µM*, HT1080NT lethal -0.5%, TDP1 cell CPT 23.1µM* and TGFb inhibitor -2.1%.
O=C1NC(c2ccccc2)N=C2Oc3ccccc3C=C12 (stereo not drawn) was read as HT1080 IDH1KD tx inconclusive, HepG2 viability -14.1%, DT40 TDP1 no CPT 4.61µM*, HT1080NT lethal inconclusive, TDP1 cell CPT 4.61µM* and TGFb inhibitor -25.7%.
Screening Cc1cc(C)cc(NC(=O)CCc2nc3sc4c(c3c(=O)[nH]2)CCCC4)c1 returned HT1080 IDH1KD tx -13.4%, HepG2 viability -85.1%, DT40 TDP1 no CPT 10.3µM*, HT1080NT lethal -14.2%, TDP1 cell CPT 4.61µM* and TGFb inhibitor inconclusive.
`CCc1ccc2oc(C(=O)NCC(c3ccc(Cl)cc3)N3CCOCC3)c(C)c2c1` (stereo not drawn) gave HepG2 viability -12.4%, DT40 TDP1 no CPT 8.2µM*, TDP1 cell CPT 8.2µM* and TGFb inhibitor -2.0%.
Cc1ccc(S(=O)(=O)CCC(=O)Nc2ccccc2N2CCCC2)cc1 was read as HT1080 IDH1KD tx 7.1%, HepG2 viability -31.9%, DT40 TDP1 no CPT -6.1%, HT1080NT lethal 5.4%[9.24 µM], TDP1 cell CPT inconclusive and TGFb inhibitor -3.8%.
